# Laboratory results published in PubChem BioAssay (EPA / NIEHS).
# Results filed as inconclusive are left out. Calls of active or inactive are those of the source. The calls were made as follows: active = hit-call score of the fitted dose curve at least 0.9, where 1 is the maximum; inconclusive = response in the unintended direction; inactive = score below 0.9.
# Experiments:
# [1] = CCTE_Deisenroth_AIME_96WELL_CTox_Active: Cytotoxicity Assessment (CTOX) in CCTE's 96-well Estrogen Receptor Transactivation Assay with AIME metabolic competence (metabolism positive), Deisenroth Lab (AID 2284028)
# In short: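 Cytotoxicity in VM7Luc4E2 breast cells after 24 h exposure to medium from a 2 h metabolic pre-incubation with induced rat hepatic S9 in alginate microspheres; fluorescent live-cell protease readout, 10-point series 0.002–200 uM, n=4.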
# [2] = CCTE_Deisenroth_AIME_96WELL_CTox_Inactive: Cytotoxicity Assessment (CTOX) in CCTE's 96-well Estrogen Receptor Transactivation Assay without AIME metabolic competence (metabolism negative), Deisenroth Lab (AID 2284029)
# In short: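 Cytotoxicity in VM7Luc4E2 breast cells was scored as loss of fluorescent signal from a live-cell protease substrate 24 h after exposure, using bidirectional curve fitting. Test media came from a 2 h metabolism-negative pre-incubation (alginate-water, no hepatic S9) of compounds at 0.002-200 uM, with at least four replicates.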
smiles,measurement,setting,value
CC/C(=C(\c1ccc(O)cc1)c1ccc(OCCN(C)C)cc1)c1ccccc1,AC50,[1],57.8 µM (active)
same,AC50,[2],57.6 µM (active)
